Reference: PubChem BioAssay (NCATS)
Records with an inconclusive call do not appear. Active and inactive are the calls of the source. Unless noted, the call rests on the fitted dose curve; in most records, active means well fitted curve in the direction sought with a large enough effect; inconclusive means small, poorly fitted or top-dose-only effect, or another doubt; inactive means no such curve, though single readings can be large; an effect the other way counts as inactive or inconclusive.

What was measured:
[1] = target: Lysosomal acid glucosylceramidase (Homo sapiens) (UniProt P04062); experiment: Glucocerebrosidase-p2 (AID 348; in the data active means potency below about 10 µM; further: potency means the concentration at half of the fitted maximal effect); details: purified GBA, blue fluorogenic substrate, 40 min
Sequence of Lysosomal acid glucosylceramidase (Homo sapiens) (P04062 whole entry, looked up): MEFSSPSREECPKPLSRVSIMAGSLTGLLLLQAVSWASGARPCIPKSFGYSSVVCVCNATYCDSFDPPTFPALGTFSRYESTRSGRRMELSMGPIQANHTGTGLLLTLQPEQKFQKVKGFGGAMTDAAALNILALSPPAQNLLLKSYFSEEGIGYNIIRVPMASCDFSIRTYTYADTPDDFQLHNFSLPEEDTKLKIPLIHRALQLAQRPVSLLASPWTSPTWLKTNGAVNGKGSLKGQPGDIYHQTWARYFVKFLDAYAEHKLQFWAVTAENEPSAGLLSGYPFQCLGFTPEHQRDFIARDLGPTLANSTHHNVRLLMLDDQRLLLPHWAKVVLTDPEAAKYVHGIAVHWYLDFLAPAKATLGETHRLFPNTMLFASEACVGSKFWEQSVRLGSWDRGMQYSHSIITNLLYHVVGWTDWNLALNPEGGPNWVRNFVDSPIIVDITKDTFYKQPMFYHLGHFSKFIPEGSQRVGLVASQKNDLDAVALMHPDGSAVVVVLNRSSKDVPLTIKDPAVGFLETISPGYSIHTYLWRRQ
Outline: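 Compounds titrated from 0.6 nM upwards against 0.2 nM enzyme in pH 5.9 citric acid/KH2PO4, taurocholate, tween-20; blue fluorogenic substrate 80 uM, 40 min room temperature, stopped and read Ex 365/Em 440 for AC50.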

[2] = AP1 Signaling Pathway (AID 357; active means well fitted curve in either direction with a large enough effect, not every such curve was filed as active; further: on the % scale 0 is the no-effect control and ±100 the full control effect); details: ME-180 AP-1-bla reporter, EGF-induced, beta-lactamase ratio, 5 h; at 7.69 µM (top of the series) unless noted
Outline: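 ME-180 cells with beta-lactamase reporter under AP-1 response element, stimulated with EC50 EGF; compounds tested in titration series, 5 h at 37 °C. CCF4 substrate added 2.5 h at room temperature; 460/530 nm emission ratio gave %activity and AC50.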

[3] = target: Cytochrome P450 1A2 (Homo sapiens) (UniProt P05177); experiment: p450-cyp1a2 (AID 410; calls by dose curve; further: potency means the concentration at half of the fitted maximal effect;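 on activity change, negative = inhibition: -100% = full effect of reference inhibitor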); details: recombinant CYP1A2, luciferin-ME demethylation, luminescence; series mostly up to 57 µM
Sequence of Cytochrome P450 1A2 (Homo sapiens) (P05177 whole entry, looked up): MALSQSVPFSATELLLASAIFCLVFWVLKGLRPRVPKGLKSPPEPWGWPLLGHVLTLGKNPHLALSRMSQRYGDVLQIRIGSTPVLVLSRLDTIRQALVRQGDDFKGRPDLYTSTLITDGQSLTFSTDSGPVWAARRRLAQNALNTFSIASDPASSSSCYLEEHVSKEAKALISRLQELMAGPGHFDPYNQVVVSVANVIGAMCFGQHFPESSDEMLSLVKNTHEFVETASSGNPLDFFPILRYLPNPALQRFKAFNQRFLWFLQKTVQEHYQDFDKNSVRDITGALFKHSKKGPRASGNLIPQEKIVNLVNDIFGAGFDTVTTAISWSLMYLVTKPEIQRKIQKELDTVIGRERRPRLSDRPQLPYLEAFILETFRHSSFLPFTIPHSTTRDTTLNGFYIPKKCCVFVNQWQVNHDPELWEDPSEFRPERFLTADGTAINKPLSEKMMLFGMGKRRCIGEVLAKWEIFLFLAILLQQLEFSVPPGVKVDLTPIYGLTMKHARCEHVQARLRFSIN
Outline: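 20nM CYP1A2 with 100uM Luciferin-ME (at Km) in 100mM KPO4; compound preincubated 10 min, NADPH regeneration added, 60 min at room temperature. Luciferin quantified by luminescence after detection reagent; normalized to 57 uM furafylline.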

[4] = NFAT Signaling Pathway (AID 444; active means well fitted curve in either direction with a large enough effect, not every such curve was filed as active;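 further: carbachol stimulus at about its EC50 of 1 µM final; on the % scale 0 is the no-effect control and ±100 the full control effect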); details: Jurkat NFAT-bla M1, carbachol, beta-lactamase ratio, 5 h; at 7.69 µM (top of the series) unless noted
Outline: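 Jurkat cells carrying an NFAT-driven β-lactamase reporter and co-transfected muscarinic M1 receptor were treated with compound plus carbachol (1 uM final, an EC50 level) for 5 h at 37 °C. CCF4 loading followed for 1 h at RT; 460/530 nm ratio gave %activity.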

[5] = Stat Signaling Pathway (AID 446; active means well fitted curve in either direction with a large enough effect, not every such curve was filed as active;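 further: ME-180 cervical cancer cells given 40 pM IL-6 alongside compound; SIE-controlled beta-lactamase reporter measured as 460/530 nm FRET emission ratio; on the % scale 0 is the no-effect control and ±100 the full control effect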); details: ME-180 SIE beta-lactamase reporter, IL-6 stimulated, 5 h; at 7.69 µM (top of the series) unless noted
Outline: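 ME-180 cells carrying a SIE-driven beta-lactamase reporter are stimulated with 40 pM IL-6 for 5 h at 37C in the presence of compound. The 460/530 nm FRET substrate ratio is read after 2.5 h at RT. Data are normalised to 300 pM IL-6 and to 125 nM JAK inhibitor controls.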

[6] = target: Glucocorticoid receptor (Homo sapiens) (UniProt P04150); experiment: GR-GFP Redistribution (AID 450;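 active means compounds whose dose series gives a full or clear partial fitted curve of increased nuclear translocation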; further: potency means the concentration at half of the fitted maximal effect); details: U2OS GR-GFP nuclear translocation, laser cytometry, 2 h
Sequence of Glucocorticoid receptor (Homo sapiens) (P04150 whole entry, looked up, the tested form may be a part): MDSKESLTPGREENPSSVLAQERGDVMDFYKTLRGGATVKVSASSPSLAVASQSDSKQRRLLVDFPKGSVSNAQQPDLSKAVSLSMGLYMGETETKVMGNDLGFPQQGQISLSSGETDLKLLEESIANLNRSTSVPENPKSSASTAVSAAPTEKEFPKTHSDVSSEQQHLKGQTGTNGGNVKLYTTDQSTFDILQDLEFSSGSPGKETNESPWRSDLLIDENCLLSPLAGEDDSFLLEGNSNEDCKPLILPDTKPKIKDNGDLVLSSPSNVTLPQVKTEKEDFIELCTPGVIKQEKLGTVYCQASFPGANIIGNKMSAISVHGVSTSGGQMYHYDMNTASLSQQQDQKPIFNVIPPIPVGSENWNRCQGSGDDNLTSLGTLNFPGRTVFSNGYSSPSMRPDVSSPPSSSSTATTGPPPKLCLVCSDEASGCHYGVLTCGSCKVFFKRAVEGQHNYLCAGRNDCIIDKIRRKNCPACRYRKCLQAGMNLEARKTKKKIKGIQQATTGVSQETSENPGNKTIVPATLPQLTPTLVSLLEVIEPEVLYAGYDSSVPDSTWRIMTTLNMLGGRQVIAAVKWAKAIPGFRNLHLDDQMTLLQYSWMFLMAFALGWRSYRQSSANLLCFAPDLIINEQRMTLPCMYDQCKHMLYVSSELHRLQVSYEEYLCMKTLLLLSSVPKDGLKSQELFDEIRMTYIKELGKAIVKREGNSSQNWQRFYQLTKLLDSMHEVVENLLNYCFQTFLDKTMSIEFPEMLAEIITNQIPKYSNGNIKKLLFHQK

[7] = target: Glucocorticoid receptor (Homo sapiens) (UniProt P04150); experiment: GR-EFC Redistribution (AID 451; calls by dose curve; further: potency means the concentration at half of the fitted maximal effect); details: CHO-K1 GR-EFC translocation, beta-gal luminescence, 2 h
Outline: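 CHO-K1 cells stably expressing nuclear-localized β-gal enzyme acceptor and GR fused C-terminally to the enzyme donor fragment; ligand-driven nuclear translocation restores β-gal by complementation. Compounds titrated up to 46 uM final, 2 h at 37 °C; luminescence read.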

[8] = target: Mitogen-activated protein kinase 10 (Mus musculus) (UniProt Q61831); experiment: JNK3 AlphaScreen Assay (AID 530; active means well fitted curve in either direction with a large enough effect, not every such curve was filed as active;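 further: kinase came from lysate of stimulated human HepG2 cells; signal reports phosphorylation of biotinylated GST-cJun 1-79 at Ser73 with 10 µM ATP; on the % scale 0 is the no-effect control and ±100 the full control effect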); details: JNK3 lysate, c-Jun phosphorylation; series mostly up to 57.1 µM
Outline: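 Inhibitors reduce antibody binding to phosphorylated biotin-cJun, lowering AlphaScreen luminescence. Lysates from HepG2 cells pre-activated by IL-1beta plus TNF-alpha supplied JNK3; compounds were titrated.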

[9] = target: 3',5'-cyclic-AMP phosphodiesterase 4B (Homo sapiens) (UniProt Q07343); experiment: qHTS Assay for Inhibitors of PDE-IV (AID 607; active means well fitted activation curve with a large enough effect in the main read-out, with a control signal flat, not every such curve was filed as active; further: % of control where 0% means no effect); details: HEK293 ACTOne CNG channel cells, membrane potential fluorescence; series mostly up to 22.9 µM
Sequence of 3',5'-cyclic-AMP phosphodiesterase 4B (Homo sapiens) (Q07343 whole entry, looked up): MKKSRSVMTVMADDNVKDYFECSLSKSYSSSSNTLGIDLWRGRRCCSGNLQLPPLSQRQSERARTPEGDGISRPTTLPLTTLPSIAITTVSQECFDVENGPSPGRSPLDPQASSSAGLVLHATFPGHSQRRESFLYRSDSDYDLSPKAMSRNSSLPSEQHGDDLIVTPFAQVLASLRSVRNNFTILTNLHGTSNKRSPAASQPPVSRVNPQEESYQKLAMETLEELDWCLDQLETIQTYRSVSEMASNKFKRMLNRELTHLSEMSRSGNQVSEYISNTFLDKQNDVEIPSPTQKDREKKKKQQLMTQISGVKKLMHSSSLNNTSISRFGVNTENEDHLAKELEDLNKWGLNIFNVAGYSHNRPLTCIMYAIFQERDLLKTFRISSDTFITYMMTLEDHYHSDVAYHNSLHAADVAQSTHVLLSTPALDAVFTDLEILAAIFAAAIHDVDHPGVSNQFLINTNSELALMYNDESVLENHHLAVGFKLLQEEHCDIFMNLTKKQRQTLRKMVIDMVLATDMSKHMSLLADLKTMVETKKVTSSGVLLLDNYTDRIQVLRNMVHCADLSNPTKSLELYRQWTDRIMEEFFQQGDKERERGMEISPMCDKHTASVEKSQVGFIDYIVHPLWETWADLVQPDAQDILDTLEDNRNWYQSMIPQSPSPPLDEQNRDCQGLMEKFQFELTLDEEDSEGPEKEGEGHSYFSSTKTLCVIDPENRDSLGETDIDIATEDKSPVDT
Outline: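 HEK293 ACTOne cells with CNG channel (1000/well), endogenous PDE4; membrane potential dye, compounds up to 22.9 uM final. Fluorescence Ex 535/Em 590; RO 20-1724 (100 uM final) as reference.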

[10] = target: Cytochrome P450 3A4 (Homo sapiens) (UniProt P08684); experiment: qHTS Assay for Activators of Cytochrome P450 3A4 (AID 885); details: recombinant CYP3A4, Luciferin-PPXE luminescence, 60 min; series mostly up to 57.1 µM; further: nearly all actives have a fitted effect of over 65% in size
Sequence of Cytochrome P450 3A4 (Homo sapiens) (P08684 whole entry, looked up): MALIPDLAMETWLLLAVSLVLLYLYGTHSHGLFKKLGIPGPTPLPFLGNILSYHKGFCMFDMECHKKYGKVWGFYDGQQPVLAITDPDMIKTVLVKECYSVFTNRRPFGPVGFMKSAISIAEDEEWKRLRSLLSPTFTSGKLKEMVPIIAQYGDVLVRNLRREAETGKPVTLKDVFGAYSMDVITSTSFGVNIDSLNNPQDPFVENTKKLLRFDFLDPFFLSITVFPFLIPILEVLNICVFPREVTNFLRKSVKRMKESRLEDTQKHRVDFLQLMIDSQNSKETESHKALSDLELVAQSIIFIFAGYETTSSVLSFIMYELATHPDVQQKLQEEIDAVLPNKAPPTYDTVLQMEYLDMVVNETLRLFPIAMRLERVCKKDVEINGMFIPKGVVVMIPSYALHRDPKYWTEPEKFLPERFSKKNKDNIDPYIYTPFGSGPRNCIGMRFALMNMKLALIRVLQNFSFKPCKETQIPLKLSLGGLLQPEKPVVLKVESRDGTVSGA
Outline: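 Human CYP3A4 (20 nM) with Luciferin-PPXE at 25 uM (its KM) in 200 mM KPO4; 10 min compound preincubation, then NADPH regeneration and 60 min reaction at RT. Luciferin read by luminescence; normalized to 57 uM ketoconazole full inhibition.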

[11] = Confirmation and Secondary Assay for Modulators of Hemoglobin Beta Chain Splicing at IVS2 654 locus (AID 910); details: HeLa EGFP-654 splicing reporter, GFP fluorescence, 48 h; series mostly up to 38.3 µM;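 further: per-well total GFP intensity by laser scanning cytometry after 2-day treatment; % of control where 0% means no effect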
Outline: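 HeLa cells stably carrying EGFP interrupted by mutant beta-globin IVS2-654 intron (CMV-driven) were treated with compound for 2 days at 37C; corrected splicing was scored as total peak GFP intensity per well (488 nm excitation, 500-520 nm emission).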

[12] = Confirmation and Secondary Assay for Modulators of Hemoglobin Beta Chain Splicing at IVS2 705 locus (AID 930); details: HeLa EGFP-705 splicing reporter, GFP fluorescence, 48 h; series mostly up to 38.3 µM;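 further: HeLa cells stably expressing the EGFP-705 splicing reporter; GFP fluorescence per well restored by corrected splicing of the IVS2-705 intron in EGFP; % of control where 0% means no effect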
Outline: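 Per-well GFP, captured at 1 x 8 µm resolution with 488 nm excitation, served as the read-out for HeLa EGFP-705 cells incubated 2 days with test compound versus DMSO.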

[13] = qHTS Assay for Lipid Storage Modulators (AID 1519; calls by dose curve); details: Drosophila S3 cells, BODIPY lipid droplet/cell ratio, laser cytometry, cells loaded with oleic acid; for activity change, negative = inhibition: at 57.5 µM (top of the series)
Outline: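 Cells seeded at 5,000 per well were treated with compounds over a concentration series and loaded with oleic acid (400 uM, as added). Lipid droplet fluorescence (488 nm excitation, 500-530 nm channel) was read by laser-scanning cytometry and normalized to 20 uM Triacsin C.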

[14] = target: Ubiquitin carboxyl-terminal hydrolase 1 (Homo sapiens) (UniProt O94782); experiment: Inhibitors of USP1/UAF1: Pilot qHTS (AID 504865); details: purified USP1/UAF1, Ub-rhodamine cleavage fluorescence; series mostly up to 54.9 µM; further: nearly all actives have a fitted effect of over 35% in size; further: potency means the concentration at half of the fitted maximal effect
Sequence of Ubiquitin carboxyl-terminal hydrolase 1 (Homo sapiens) (O94782 whole entry, looked up): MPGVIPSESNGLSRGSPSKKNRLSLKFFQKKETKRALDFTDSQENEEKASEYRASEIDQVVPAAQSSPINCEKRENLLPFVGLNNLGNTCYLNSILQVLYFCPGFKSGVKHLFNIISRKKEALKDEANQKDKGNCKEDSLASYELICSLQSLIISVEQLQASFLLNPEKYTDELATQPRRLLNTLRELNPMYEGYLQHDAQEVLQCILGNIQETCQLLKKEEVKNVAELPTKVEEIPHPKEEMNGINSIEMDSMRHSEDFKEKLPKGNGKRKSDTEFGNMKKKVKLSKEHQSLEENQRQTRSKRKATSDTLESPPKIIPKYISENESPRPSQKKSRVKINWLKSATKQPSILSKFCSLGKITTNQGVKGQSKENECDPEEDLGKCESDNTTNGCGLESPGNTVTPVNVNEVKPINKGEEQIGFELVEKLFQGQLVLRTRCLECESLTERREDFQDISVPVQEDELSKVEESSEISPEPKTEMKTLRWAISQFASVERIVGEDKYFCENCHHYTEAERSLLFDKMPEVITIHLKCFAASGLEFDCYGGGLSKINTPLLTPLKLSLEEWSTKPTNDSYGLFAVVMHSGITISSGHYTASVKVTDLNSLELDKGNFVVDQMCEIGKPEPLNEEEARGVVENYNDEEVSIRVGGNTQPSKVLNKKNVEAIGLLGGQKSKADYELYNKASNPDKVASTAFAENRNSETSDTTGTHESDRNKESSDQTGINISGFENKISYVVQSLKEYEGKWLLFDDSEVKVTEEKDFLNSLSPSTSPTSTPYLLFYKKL
Outline: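 Kinetic fluorescence assay: 1nM USP1/UAF1, 15 min compound preincubation, then 150nM Ub-Rho; 480/540 nm.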

[15] = Primary qHTS for small molecule stabilizers of the endoplasmic reticulum resident proteome: Secreted ER Calcium Modulated Protein (SERCaMP) assay (AID 1508630); details: SH-SY5Y GLuc-SERCaMP (Gaussia luciferase released on ER calcium loss) secretion, thapsigargin, luminescence; series mostly up to 38.4 µM; further: on the % scale 0 is the no-effect control and ±100 the full control effect
Outline: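 GLuc-SERCaMP-expressing SH-SY5Y cells, pretreated 16 h with compound, are challenged with thapsigargin to empty ER calcium stores; after 4 h, coelenterazine is added directly to the medium and luminescence is imaged.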

[16] = target: Cytochrome P450 2C19 (Homo sapiens) (UniProt P33261); experiment: qHTS Assay for Inhibitors and Substrates of Cytochrome P450 2C19 (AID 899); details: recombinant CYP2C19, luciferin-H EGE luminescence; series mostly up to 57.1 µM; further: nearly all actives have a fitted effect of over 60% in size; further: potency means the concentration at half of the fitted maximal effect
Sequence of Cytochrome P450 2C19 (Homo sapiens) (P33261 whole entry, looked up): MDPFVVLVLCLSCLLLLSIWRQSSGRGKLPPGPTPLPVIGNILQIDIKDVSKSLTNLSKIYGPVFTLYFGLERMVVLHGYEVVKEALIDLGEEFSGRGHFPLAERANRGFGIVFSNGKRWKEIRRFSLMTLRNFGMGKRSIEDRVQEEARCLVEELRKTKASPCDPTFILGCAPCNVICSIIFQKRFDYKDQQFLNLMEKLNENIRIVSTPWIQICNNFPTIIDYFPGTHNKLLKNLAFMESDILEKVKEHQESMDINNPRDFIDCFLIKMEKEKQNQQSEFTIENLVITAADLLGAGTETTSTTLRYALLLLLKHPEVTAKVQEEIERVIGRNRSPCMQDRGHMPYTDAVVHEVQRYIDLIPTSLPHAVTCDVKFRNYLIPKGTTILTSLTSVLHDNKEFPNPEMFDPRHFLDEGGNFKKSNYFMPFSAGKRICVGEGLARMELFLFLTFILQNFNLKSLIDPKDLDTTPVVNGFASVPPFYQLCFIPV
Outline: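 NADPH-dependent conversion of Luciferin-H EGE (10uM, at KM) by 5nM enzyme in 50mM KPO4, 60 min at 37C following 10 min compound preincubation. Stopped with luciferin detection buffer; luminescence read after 20 min.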

[17] = target: Cytochrome P450 3A4 (Homo sapiens) (UniProt P08684); experiment: qHTS Assay for Inhibitors and Substrates of Cytochrome P450 3A4 (AID 884); details: recombinant CYP3A4, Luciferin-PPXE luminescence; series mostly up to 57.1 µM; further: potency means the concentration at half of the fitted maximal effect; nearly all actives have a fitted effect of over 50% in size
Outline: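 20 nM human CYP3A4 with 25 uM Luciferin-PPXE (at KM) in 200 mM KPO4, preincubated 10 min with compound; NADPH regeneration started a 60 min RT reaction. Luciferin detected by luminescence, normalized to 57 uM ketoconazole as full inhibition.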

[18] = qHTS Assay for Identification of Small Molecule Agonists for Hypoxia Response Element Signaling Pathway (AID 914; active means well fitted activation curve with a large enough effect in the signal ratio, with a control signal flat, not every such curve was filed as active; the % refers to the signal ratio; further: % of control where 0% means no effect); details: ME-180 (cervical carcinoma) HRE-bla reporter, beta-lactamase ratio, CoCl2, 17 h; activation: stronger effect = higher value
Outline: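 In Opti-MEM containing 0.5% dialyzed FBS and 10 mM HEPES, ME-180 HRE-bla cells received a compound titration and EC50 CoCl2. They were incubated 17 hours, then CCF4-loaded 2.5 hours at room temperature before ratio reading.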

[19] = measured here: cell count channel max response
[20] = measured here: lipid channel max response

Row | SMILES | Potency [1] | activity change, negative = inhibition [2] | Potency [3] | activity change, negative = inhibition [4] | activity, negative = inhibition [5] | Potency [6] | Potency [7] | outcome [8] | Potency [9] | Potency [10] | outcome [11] | outcome [12] | activity change, negative = inhibition [13] | max response [13, 19] [%] | max response [13, 20] [%] | Potency [14] | Potency [15] | Potency [16] | Potency [17] | activation [18]
1 | CN(C)c1ccnc(-c2cccc(NS(C)(=O)=O)c2)n1 | > 11.4 µM (inactive) | -6.35% (inactive) | 1.58 µM (active) | 0.933% (inactive) | 3.11% (inactive) | > 46 µM (inactive) | > 46 µM (inactive) | inactive | inactive | inactive | inactive | inactive | 11.6% (inactive) | 7.48 | 20 | inactive | inactive | – | – | –
2 | CN(Cc1ccco1)c1ncnc2ccc(-c3cccc(C#N)c3)cc12 | > 11.4 µM (inactive) | 6.41% (inactive) | 0.501 µM (active) | 19.8% (inactive) | -5.78% (inactive) | > 46 µM (inactive) | > 46 µM (inactive) | inactive | inactive | inactive | inactive | inactive | 6.34% (inactive) | -3.6 | 2.39 | inactive | inactive | 6.31 µM (active) | – | –
3 | Cc1noc(C)c1-c1nccc(-n2ccnc2)n1 | > 11.4 µM (inactive) | 3.6% (inactive) | 0.2 µM (active) | -0.351% (inactive) | 16.2% (inactive) | > 46 µM (inactive) | > 46 µM (inactive) | inactive | inactive | inactive | inactive | inactive | 7.83% (inactive) | 12.5 | 20.6 | inactive | inactive | 3.98 µM (active) | 1.26 µM (active) | –
4 | Cc1ccccc1-c1cncnc1Nc1ccc(F)cc1 | > 11.4 µM (inactive) | 15.1% (inactive) | 10 µM (active) | 3.46% (inactive) | 32.1% (inactive) | > 46 µM (inactive) | > 46 µM (inactive) | inactive | – | inactive | inactive | inactive | 6.79% (inactive) | -4.87 | 2.59 | inactive | inactive | 5.01 µM (active) | 0.199 µM (active) | –
5 | COCCNc1cc(-c2ccccc2CN(C)C)ncn1 | > 11.4 µM (inactive) | 1.28% (inactive) | inactive | -0.403% (inactive) | 13.5% (inactive) | > 46 µM (inactive) | > 46 µM (inactive) | inactive | inactive | – | inactive | inactive | 4.45% (inactive) | 21.8 | 24.8 | inactive | inactive | – | – | –
6 | Clc1ccccc1-c1nccc(-n2ccnc2)n1 | > 11.4 µM (inactive) | -12.3% (inactive) | 0.158 µM (active) | -0.584% (inactive) | 0.405% (inactive) | > 46 µM (inactive) | > 46 µM (inactive) | inactive | inactive | inactive | inactive | inactive | 8.95% (inactive) | 4.29 | 13 | – | inactive | 2.51 µM (active) | 1.26 µM (active) | –
7 | COc1ccc(-n2c(=O)c(-c3cn(C)c4ccccc34)nc3cnc(OC)nc32)cc1 | > 11.4 µM (inactive) | -6.77% (inactive) | inactive | -7.96% (inactive) | 5.87% (inactive) | > 9.22 µM (inactive) | > 46 µM (inactive) | inactive | inactive | inactive | – | – | -13.3% (inactive) | 4.94 | -9.54 | – | inactive | – | – | –
8 | CN(C)c1ccc(-c2ccc3ncnc(N4CCNCC4)c3c2)cc1 | > 11.4 µM (inactive) | 5.26% (inactive) | 2.51 µM (active) | -13.1% (inactive) | 5.8% (inactive) | > 46 µM (inactive) | > 46 µM (inactive) | inactive | inactive | – | inactive | inactive | 7.34% (inactive) | -3.08 | 4.85 | – | inactive | – | – | –
9 | COc1ccc(Oc2ncc3ncc(=O)n(C[C@H]4CCCO4)c3n2)cc1 | > 11.4 µM (inactive) | -24.4% (inactive) | 6.31 µM (active) | -8.98% (inactive) | -26.1% (inactive) | > 9.22 µM (inactive) | > 46 µM (inactive) | inactive | inactive | inactive | – | – | -4.96% (inactive) | 9.86 | 2.03 | – | inactive | – | – | -21.9% (inactive)
10 | O=c1c(-c2ccc(F)cc2)nc2cnc(N3CCOCC3)nc2n1C[C@H]1CCCO1 | > 11.4 µM (inactive) | 9.7% (inactive) | 1.58 µM (active) | 1.18% (inactive) | 29.2% (inactive) | > 9.22 µM (inactive) | > 46 µM (inactive) | inactive | inactive | – | – | – | -21.9% (inactive) | 16.8 | -2.6 | – | inactive | inactive | – | –
11 | COc1cccc(-c2nccc(NCc3cccc(C)c3)n2)c1 | > 11.4 µM (inactive) | -15.4% (inactive) | 0.316 µM (active) | -2.73% (inactive) | -25.6% (inactive) | > 46 µM (inactive) | – | inactive | inactive | inactive | inactive | inactive | 7.01% (inactive) | -6.39 | -3.6 | 35.5 µM (active) | inactive | 6.31 µM (active) | 3.98 µM (active) | –
12 | COc1ccc(Oc2ncc3ncc(=O)n(C)c3n2)cc1 | > 11.4 µM (inactive) | -12.2% (inactive) | 3.98 µM (active) | -6.92% (inactive) | -7.6% (inactive) | – | > 46 µM (inactive) | inactive | inactive | inactive | – | – | 5.63% (inactive) | 9.26 | 14.1 | inactive | inactive | – | – | –
